rCAG RNA binder: binds r(CAG) RNA repeats. r(CAG) RNA repeat, TO-PRO-1 dye displacement fluorescence. inhibition, % at 3 µM. 370,000 compounds, 1.3% hits. AID 651821;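 active = inhibition above the plate cutoff, the mean of all test compounds on that plate plus 3 SD, cut at about 35% in these data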;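 also: higher means more dye released from RNA so lower well fluorescence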
LANA-H2A inh: blocks KSHV LANA binding to histone H2A/H2B; 320,000 compounds, 0.6% hits; AID 2629; inhibition, % (test concentration not listed); cell-free LANA-H2A/H2B peptide, fluorescence polarization; in the data active = inhibition mostly above about 10%, no sharp cut-off; inactive = mostly below about 6.7%
Rtt109 HAT inh: blocks Candida albicans Rtt109/Vps75 acetyltransferase activity; purified Rtt109/Vps75, ThioGlo CoA-SH fluorescence, 4 h; inhibition, % at 34.9 µM; AID 540336; 330,000 compounds, 0.16% hits;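 active = inhibition of at least 50% in every replicate; inconclusive = best replicate reaches 50% inhibition but some replicates fall short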
Target sequence (Q5AAJ8 whole entry, looked up): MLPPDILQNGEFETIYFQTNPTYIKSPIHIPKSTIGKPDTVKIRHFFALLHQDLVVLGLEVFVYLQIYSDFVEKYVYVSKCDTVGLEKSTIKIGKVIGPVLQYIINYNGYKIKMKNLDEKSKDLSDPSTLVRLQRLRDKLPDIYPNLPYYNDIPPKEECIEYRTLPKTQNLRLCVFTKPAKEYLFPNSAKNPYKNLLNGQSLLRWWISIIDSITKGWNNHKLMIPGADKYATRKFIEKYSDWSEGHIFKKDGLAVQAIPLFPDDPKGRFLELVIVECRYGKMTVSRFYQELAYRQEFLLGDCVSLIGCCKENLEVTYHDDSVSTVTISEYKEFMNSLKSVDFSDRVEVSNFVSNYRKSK
ABHD5 PLIN5 PPI: blocks binding of human ABHD5 to perilipin-5. Split G. princeps luciferase complementation, luminescence, 4 h. inhibition, % at 4 µM. 360,000 compounds, 0.78% hits;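 active = inhibition above the mean inhibition across every tested compound plus 3 SD, cut at about 22% in these data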
PRMT1 FP inh: PRMT1 (human) inhibition, primary screen; Q99873; inhibition, % at 2.79 µM; recombinant PRMT1, activity-based probe fluorescence polarization; 370,000 compounds, 1.3% hits;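 active = inhibition above about 21% made by adding two undisclosed values, limit read from the data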
ALR H2O2 inh: blocks human ALR sulfhydryl oxidase activity. P55789. purified ALR, DTT oxidation, H2O2 HRP-luminol luminescence. inhibition, % (concentration not given with the values). 290,000 compounds, 3.8% hits;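 active = mean replicate inhibition above about 79%, with every replicate also reaching it, limit read from the data; inconclusive = only one of the two criteria met; inactive = mean below limit and not every replicate reaching it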
A number is an active result; 0 = inactive; ? = inconclusive; - = not tested or not shown; + = active, no number. Most compounds without a hit are left out; they make up all but 5.9% or so of the library.

SMILES	rCAG RNA binder	LANA-H2A inh	Rtt109 HAT inh	ABHD5 PLIN5 PPI	PRMT1 FP inh	ALR H2O2 inh
CN(C)S(=O)(=O)c1ccc(C(=O)Nc2nnc(SCC(=O)NCC3CCCO3)s2)cc1 (stereo not given)	0	0	0	0	0	94.2
c1ccc(-c2noc(CN3CCN(c4ccccc4)CC3)n2)cc1	0	0	0	0	0	82
CCCCN1C(N)=NC[C@@H]1Cc1ccc(O)cc1	0	0	0	0	0	0
CC(=O)Nc1ccc(NC(=O)CSc2nnc(C)c(=O)n2N)cc1	0	0	0	0	0	98
O=C(CCCC(=O)Nc1cccc(Br)c1)N/N=C/c1cc([N+](=O)[O-])ccc1O	0	0	0	0	0	0
COCC(C)NC(=O)c1ccc(CN2CCc3ccccc3C2)cc1 (stereo not given)	0	30.7	0	0	0	0
Cc1ccc(OCC(=O)NCCN2CCOCC2)cc1C	0	0	0	0	0	87
O=C(CN1C(=O)S/C(=C\c2ccc(-c3cc(C(=O)O)ccc3Cl)o2)C1=O)Nc1ccc2c(c1)OCO2	49	0	0	0	0	0
S=C(Nc1ccc(Nc2ccccc2)cc1)Nc1ccccn1	0	0	0	0	22.6	0
CC(=O)N1CC[n+]2c(-c3ccc(Cl)cc3)csc21	0	0	0	0	78.4	98.5
O=C(CC1C(=O)NCCN1Cc1cccc(F)c1)NCCCOc1cccnc1 (stereo not given)	0	0	0	0	0	0
Cc1sc2nc(CSCC(=O)N(C)CC(=O)Nc3ccc(F)cc3)[nH]c(=O)c2c1C	0	0	0	0	23	99
COc1cc(C)ccc1S(=O)(=O)NC(=O)C1(C)CCN1C(=O)Cc1ccc(C(C)(C)C)cc1 (stereo not given)	0	-	-	0	0	-
CCOC(=O)C(C)On1c(-c2cccc(Cl)c2)nc2ccc([N+](=O)[O-])cc21 (stereo not given)	0	50.9	0	0	0	0
COc1cc(/C(C)=N/NC(=O)CN2CCN(S(=O)(=O)c3ccc(C)cc3)CC2)ccc1O	0	0	0	0	0	98
CC(CCN1CCC(C(O)(c2ccccc2)c2ccccc2)CC1)Oc1cccc(F)c1 (stereo not given)	0	-	-	-	0	-
O=C(NC(=S)NNC(=O)c1cccs1)c1ccccc1	0	0	0	0	0	99
Cc1ccc(CCNC(=O)C2CCCN(S(=O)(=O)c3cnc[nH]3)C2)cc1 (stereo not given)	0	0	0	0	0	0
COc1ccc(NC(=O)C2c3ccccc3OCC(=O)N2Cc2ccc3c(c2)OCO3)cc1 (stereo not given)	0	-	-	0	0	-
O=C(CSc1ccc2c(c1)OCCO2)Nc1ncccc1O	0	0	0	0	23.9	0
CCn1c(=S)[nH]c2sc3c(c2c1=O)CCCC3	0	0	0	0	0	0
O=C(c1ccncc1)c1ccc(N2CCN(C3CC(=O)N(Cc4cccs4)C3=O)CC2)cc1 (stereo not given)	0	0	0	0	0	-
COc1ccc(S[C@]2(C(=O)N(C)C)CC(=O)N(C(=O)Nc3ccc(C)c(Cl)c3)[C@@H]2c2ccc(OC)cc2)cc1	0	-	-	-	0	-
COc1ccc([N+](=O)[O-])cc1NC(=O)CSCc1ccccc1C	0	0	0	0	0	99
Cc1oc(-c2ccccc2Cl)nc1CS(=O)CC(=O)NCc1cccs1 (stereo not given)	0	0	0	0	0	-
SMILES	rCAG RNA binder	LANA-H2A inh	Rtt109 HAT inh	ABHD5 PLIN5 PPI	PRMT1 FP inh	ALR H2O2 inh
O=C(NC1CCCC1)C1CCN(S(=O)(=O)c2ccc3[nH]c(=O)oc3c2)CC1	0	-	-	-	0	-
CC(=O)Nc1ccc(SCC(=O)c2ccc(Br)s2)cc1	0	0	0	0	62.6	99.1
CCOC(=O)C(=O)NNc1ccccc1OC	0	0	0	0	0	98.9
O=C(CCCN1C(=O)/C(=C/c2ccccc2Cl)SC1=S)NCCCN1CCOCC1	0	0	0	0	24.2	0
Nc1cc(C(=O)O)ccc1Nc1ccc(F)c(F)c1	0	0	0	0	0	96.8
O=c1[nH]ccc2c(O)cccc12	0	0	0	0	0	98
O=C(CCSCc1ccc(Cl)cc1)NCc1cccnc1	0	+	0	0	0	0
COc1ccc(CCN(C)C(=O)CN2C(=O)c3ccccc3S2(=O)=O)cc1OC	0	0	0	0	0	0
CCNC(=O)NC(=O)CSc1ccccc1F	0	0	-	0	0	0
COc1ccc(N(CC(=O)Nc2cc(Cl)ccc2C)S(=O)(=O)c2c(C)noc2C)cc1	0	51	0	0	0	0

Screening data as filed in PubChem BioAssay.
